Source: PubChem BioAssay (NCI)
Compounds without any hit were thinned out: in the full panel of roughly 83,000, 20% have a hit.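 Single-dose data. Exposure time 48 hours. Values below 10 considered active.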 Calls of active or inactive are those of the source.

test system: HL-60(TB) leukemia; experiment: NCI-60 one-dose screen, 48 h (100 = growth as untreated, 0 = no growth, -100 = all killed); details: 10 µM unless noted

Structure (SMILES) | growth
O=C(CSc1nc2sc3c(c2c(=O)n1-c1ccccc1)CCCCC3)N/N=C/c1cccc([N+](=O)[O-])c1 | 103% (inactive)
COc1ccc2[nH]c(=O)c(/C=C/C(=O)c3ccc(Nc4nccc(-c5ccc6ccccc6c5)n4)cc3)cc2c1 | 97.6% (inactive)
O=C(Nc1ccncc1)C(=O)c1cn(S(=O)(=O)c2cccc(F)c2)c2ccccc12 | -9.88% (active)
COc1ccc(CN(c2ccc(C)cc2)C2OC(=O)c3ccccc32)cc1OC (centres undefined) | 96.9% (inactive)
C=CCC(O)C=C (centres undefined) | 101% (inactive)
COc1ccc2c(c1)c(-c1ccc(-c3cn(C)c4ccc(OC)cc34)[nH]1)cn2C | -24.7% (active)
Cc1ccc(C)c(COc2cc(NC(=O)c3ccc4c(c3)OCO4)ccc2N(C)S(C)(=O)=O)c1 | -5.51% (active)
COc1cc(/C=C(/C)C[N+](=O)[O-])ccc1O | 71.5% (inactive)
COc1cc(/C=C2\CN(C(=O)OC(C)(C)C)C/C(=C\c3ccc(O)c(OC)c3)C2=O)ccc1O | 97.1% (inactive)
COc1ccc(C2CC(c3ccc4ccccc4c3)=NN2c2nc(O)c(C3=c4cc(OC)ccc4=NC3=O)s2)cc1 (centres undefined) | 36.2% (inactive)
COc1ccccc1OCC(=O)N1CCCCCC1 | 93.6% (inactive)
CC1(C)N=C(N)N=C(N)N1c1cc(Cl)ccc1Cl | 53.7% (inactive)
CN1CCN(C(=O)c2cc(-c3ccc4ncnc(N5CCc6cc(F)c(Cl)cc65)c4c3)cnc2N)CC1 | -32.5% (active)
C=C1C(=O)O[C@H]2[C@H]1CC/C(COC(=O)NCc1ccc(Cn3c(=O)sn(CCCCl)c3=O)cc1)=C\CC[C@@]1(C)O[C@@H]21 | -50.6% (active)
